Records with an inconclusive call do not appear. The source made the active and inactive calls. Unless noted, calls come from the whole dose curve; as a rule, active = well fitted curve in the direction sought with a large enough effect; inconclusive = small, poorly fitted or top-dose-only effect, or another doubt; inactive = no such curve, though single readings can be large; an effect the other way counts as inactive or inconclusive.

Experiment [1] deals with Calcium and integrin-binding protein 1 (Homo sapiens) (UniProt Q99828). Nature of the experiment: Primary qHTS for Identification of Calcium Integrin Binding Protein 1 (CIB1) Competitor (AID 1508620).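 Note: GST tagged CIB1 binding a fluorescein labelled alphaIIb integrin peptide tracer; top concentration of the series differs between compounds; % is set by controls: 0 for no effect and ±100 for the full control effect.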 The conditions noted are these: CIB1-GST / FITC-alphaIIb peptide fluorescence polarization; series mostly up to 57.7 µM. Put shortly:
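Fluorescence polarization competition: CIB1-GST (1 uM final) preincubated with compound 15 min at room temperature, then FITC-labeled alphaIIb peptide (100 nM final) added for another 15 min. Polarization read at Ex 480/Em 540.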
(Quantitative high-throughput screening tests each substance at several concentrations.)

For experiment [2], the target named is Cytochrome P450 2D6 (Homo sapiens) (UniProt P10635). Nature of the experiment: Cytochrome P450 family 2 subfamily D member 6 (CYP2D6) small molecule antagonists: luciferase biochemical (cell-free) qHTS assay (AID 1645840; active = well fitted curve in the direction sought with a large enough effect in the repeat runs; an effect the other way counts as inactive or inconclusive; note: nearly all actives have a fitted effect of over 55% in size; note: potency is the fitted concentration of half-maximal effect; for activity change, negative = inhibition: % is set by controls: 0 for no effect and ±100 for the full control effect). The conditions noted are these: P450-Glo CYP2D6 enzyme, luciferin luminescence, 1 h; series mostly up to 57.4 µM. Summed up:
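P450-Glo luminescent screen: recombinant CYP2D6 enzyme–proluciferin substrate mix preincubated with compound 10 min at room temperature, then NADPH regeneration added for 1 h at room temperature. Detection reagent added for 20 min; luciferin light read as relative luminescence units.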

For experiment [3], the target named is Cytochrome P450 2C9 (Homo sapiens) (UniProt P11712). Kind of experiment: Cytochrome P450 family 2 subfamily C member 9 (CYP2C9) small molecule antagonists: luciferase biochemical (cell-free) qHTS assay (AID 1645842; active = well fitted curve in the direction sought with a large enough effect in the repeat runs; an effect the other way counts as inactive or inconclusive; note: nearly all actives have a fitted effect of over 55% in size; note: potency is the fitted concentration of half-maximal effect; for activity change, negative = inhibition: % is set by controls: 0 for no effect and ±100 for the full control effect). The conditions noted are these: P450-Glo CYP2C9 enzyme assay, luciferin luminescence; series mostly up to 57.4 µM. Summed up: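 Luminescence, after 20 min with luciferin detection reagent, reflected CYP2C9 turnover during a 1 h NADPH-driven reaction at 37C. Enzyme-substrate mix contained 0.4% bovine serum albumin and was preincubated with compound 10 min at room temperature.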

Experiment [4] is described as follows: Primary qHTS for inhibitors of nuclear receptor binding SET domain protein 2 (NSD2) in an isogenic RCH-ACV NSD2 p.E1099K mutant (9B) (AID 1645876). Note: nearly all actives have a fitted effect of over 70% in size. The conditions noted are these: RCH-ACV NSD2 E1099K (9B) viability, CellTiter-Glo, 72 h; series mostly up to 44.9 µM.
Experiment [5] can be described thus: Primary qHTS for inhibitors of nuclear receptor binding SET domain protein 2 (NSD2) in an RCH-ACV wild type WT cells (2C) (AID 1645877). Note: nearly all actives have a fitted effect of over 70% in size. The conditions noted are these: RCH-ACV (leukaemia line) NSD2 WT (2C) viability, CellTiter-Glo, 72 h; series mostly up to 44.9 µM.
The target of experiment [6] is Catechol O-methyltransferase (Homo sapiens) (UniProt P21964). Kind of experiment: Confirmatory Screen for Target Class Profiling of Small Molecule Inhibitors of Methyltransferases (AID 1745852; calls by dose curve). The conditions noted are these: MTase-Glo luminescence, SAH detection, recombinant enzyme; measured here: COMT max response; stronger effect = lower value.
Experiment [7] addresses Guanidinoacetate N-methyltransferase (Homo sapiens) (UniProt Q14353). Described as above. The conditions noted are these: MTase-Glo luminescence, SAH detection, recombinant enzyme; activity change, negative = inhibition: at 57.3 µM (top of the series) unless noted.
For experiment [8], the target named is Nicotinamide N-methyltransferase (Homo sapiens) (UniProt P40261). The description is as above. The conditions noted are these: MTase-Glo luminescence, SAH detection, recombinant enzyme; measured here: NNMT max response; stronger effect = lower value.
In experiment [9] the target is Phenylethanolamine N-methyltransferase (Homo sapiens) (UniProt P11086). Described as above. The conditions noted are these: MTase-Glo luminescence, SAH detection, recombinant enzyme; measured here: PNMT max response; stronger effect = lower value.
Experiment [10] addresses Cytochrome P450 3A4 (Homo sapiens) (UniProt P08684). Kind of experiment: Cytochrome P450 family 3 subfamily A member 4 (CYP3A4) small molecule antagonists: luciferase qHTS assay (AID 1645841; active = well fitted curve in the direction sought with a large enough effect in the repeat runs; an effect the other way counts as inactive or inconclusive; note: nearly all actives have a fitted effect of over 45% in size; note: potency is the fitted concentration of half-maximal effect). The conditions noted are these: P450-Glo CYP3A4 enzyme assay, luciferin luminescence; series mostly up to 57.4 µM. Summed up:
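P450-Glo CYP3A4 enzyme with proluciferin substrate was preincubated with DMSO-dissolved compounds for 10 min at room temperature. NADPH regeneration solution started a 1 h reaction. Detection reagent stopped it, and luminescence was read after 20 min.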

For experiment [11], the target named is N-terminal Xaa-Pro-Lys N-methyltransferase 1 (Homo sapiens) (UniProt Q9BV86). Kind of experiment: Confirmatory qHTS for Inhibitors of N-terminal methyltransferase 1 (NTMT1): MTaseGlo Assay (AID 1645874).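 Note: luminescence from SAH made as NTMT1 methylates SPKRIA peptide using SAM; 0% = DMSO control and -100% = no-enzyme control; nearly all actives have a fitted effect of over 65% in size.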 The conditions noted are these: NTMT1 enzyme, MTase-Glo SAH luminescence; series mostly up to 51.5 µM. Summed up: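 Compounds are incubated with 125 nM NTMT1 and 100 uM SAM for 15 min before the SPKRIA peptide (1 uM) starts a 30 min room-temperature methylation. SAH is measured by coupled luciferase luminescence and curves fitted to a Hill equation.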

In experiment [12] the target is Rap guanine nucleotide exchange factor 3 (Homo sapiens) (UniProt O95398). Kind of experiment: Confirmatory qHTS for agonist of cAMP-regulated guanine nucleotide exchange factor 3 (EPAC1) (AID 1645881).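 Note: EPAC1 catalysed release of BODIPY-GDP from Rap1B seen as fluorescence loss; nearly all actives have a fitted effect of over 75% in size.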 The conditions noted are these: EPAC1 Rap1B BODIPY-GDP exchange fluorescence, 100% = cAMP control response; series mostly up to 154 µM.
The target of experiment [13] is Rap guanine nucleotide exchange factor 4 (Homo sapiens) (UniProt Q8WZA2). Kind of experiment: Confirmatory qHTS for agonist of cAMP-regulated guanine nucleotide exchange factor 4 (EPAC2) (AID 1645884).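 Note: nucleotide exchange releases bodipy-GDP from Rap1 and this lowers its fluorescence; % is set by controls: 0 for no effect and ±100 for the full control effect; nearly all actives have a fitted effect of over 65% in size.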 The conditions noted are these: EPAC2 GEF activity, Rap1B-BODIPY-GDP fluorescence, percent relative to cAMP agonist control; series mostly up to 154 µM.
Experiment [14] shares this target. Nature of the experiment: Confirmatory qHTS for antagonist of cAMP-regulated guanine nucleotide exchange factor 4 (EPAC2) (AID 1645885). Note: nearly all actives have a fitted effect of over 25% in size. The conditions noted are these: EPAC2 Rap1B-BODIPY-GDP exchange fluorescence, biochemical; series mostly up to 12.7 µM.
Experiment [15] addresses Rap guanine nucleotide exchange factor 3 (Homo sapiens) (UniProt O95398). Kind of experiment: Counterscreen qHTS for antagonist of cAMP-regulated guanine nucleotide exchange factor 3 (EPAC1) (AID 1645888).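 Note: fluorescence loss as bound BODIPY-GDP is released from Rap1B; % of control where 0% means no effect.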 The conditions noted are these: Rap1B-BODIPY-GDP nucleotide exchange, fluorescence; series mostly up to 154 µM. Summed up: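 Measured: fluorescence of BODIPY-GDP bound to Rap1B, which falls as exchange proceeds. Conditions include 50 uM competing GDP, 5 and 30 min reads, and a later cAMP challenge for antagonist detection.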
In general terms: Counterscreens check selectivity or assay interference.

Experiment [16] can be described thus: NCATS anti-infectives library activity on HEK293 viability as a counter-qHTS vs the C. elegans viability qHTS (AID 1745854).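 Note: HEK293 cells exposed to compounds for 24 hr before the viability read; % is set by controls: 0 for no effect and ±100 for the full control effect.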 The conditions noted are these: HEK293 viability counter-screen; series mostly up to 41.8 µM. Put shortly:
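Compounds were acoustically plated (several concentrations, 1:5, final up to 41.7 uM), then 1500 HEK293 cells added per well and incubated 24 hr at 37C, 5% CO2. CellTiter-Glo was added and luminescence read after 10 min.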

Sequence of Calcium and integrin-binding protein 1 (Homo sapiens) (Q99828 whole entry, looked up): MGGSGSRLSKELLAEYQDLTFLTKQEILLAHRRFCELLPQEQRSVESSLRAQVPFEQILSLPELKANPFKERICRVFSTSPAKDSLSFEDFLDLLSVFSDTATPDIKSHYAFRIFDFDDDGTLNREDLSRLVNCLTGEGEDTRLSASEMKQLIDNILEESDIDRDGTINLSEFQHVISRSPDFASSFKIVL
Sequence of Cytochrome P450 2D6 (Homo sapiens) (P10635 whole entry, looked up): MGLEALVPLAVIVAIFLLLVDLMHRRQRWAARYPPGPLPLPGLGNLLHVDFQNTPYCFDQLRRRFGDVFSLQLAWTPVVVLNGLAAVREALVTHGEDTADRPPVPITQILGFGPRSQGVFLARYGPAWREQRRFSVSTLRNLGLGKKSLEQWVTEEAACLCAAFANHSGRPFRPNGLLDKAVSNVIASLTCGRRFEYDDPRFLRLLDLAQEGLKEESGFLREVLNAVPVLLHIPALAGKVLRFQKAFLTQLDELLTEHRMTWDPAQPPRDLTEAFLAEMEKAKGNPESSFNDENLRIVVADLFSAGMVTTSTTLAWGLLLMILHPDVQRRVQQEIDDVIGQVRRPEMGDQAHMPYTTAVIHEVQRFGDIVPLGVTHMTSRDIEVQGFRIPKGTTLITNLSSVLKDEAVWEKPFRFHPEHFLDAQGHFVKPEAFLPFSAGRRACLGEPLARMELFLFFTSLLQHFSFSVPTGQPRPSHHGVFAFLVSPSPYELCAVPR
Sequence of Cytochrome P450 2C9 (Homo sapiens) (P11712 whole entry, looked up): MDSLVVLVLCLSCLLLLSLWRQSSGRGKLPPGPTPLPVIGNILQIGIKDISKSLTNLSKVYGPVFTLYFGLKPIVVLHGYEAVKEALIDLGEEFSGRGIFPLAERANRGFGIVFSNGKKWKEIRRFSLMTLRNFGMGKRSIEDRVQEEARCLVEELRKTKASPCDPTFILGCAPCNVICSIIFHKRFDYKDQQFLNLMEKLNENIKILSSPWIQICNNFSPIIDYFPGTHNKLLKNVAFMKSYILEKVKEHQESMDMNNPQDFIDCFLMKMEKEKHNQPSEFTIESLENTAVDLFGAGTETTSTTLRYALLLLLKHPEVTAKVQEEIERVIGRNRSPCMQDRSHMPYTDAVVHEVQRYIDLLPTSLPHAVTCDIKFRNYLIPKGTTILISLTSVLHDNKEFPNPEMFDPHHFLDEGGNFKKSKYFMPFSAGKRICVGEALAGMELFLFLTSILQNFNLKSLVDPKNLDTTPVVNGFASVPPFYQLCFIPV
Sequence of Nicotinamide N-methyltransferase (Homo sapiens) (P40261 whole entry, looked up): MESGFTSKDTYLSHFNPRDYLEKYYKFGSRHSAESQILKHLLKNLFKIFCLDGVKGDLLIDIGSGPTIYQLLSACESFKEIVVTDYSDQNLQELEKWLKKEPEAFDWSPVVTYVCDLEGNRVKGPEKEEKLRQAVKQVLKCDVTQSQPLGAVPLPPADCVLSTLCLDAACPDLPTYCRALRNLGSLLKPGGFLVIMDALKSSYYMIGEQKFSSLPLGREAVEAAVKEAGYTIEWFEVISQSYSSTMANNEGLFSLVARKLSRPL
Sequence of Catechol O-methyltransferase (Homo sapiens) (P21964 whole entry, looked up): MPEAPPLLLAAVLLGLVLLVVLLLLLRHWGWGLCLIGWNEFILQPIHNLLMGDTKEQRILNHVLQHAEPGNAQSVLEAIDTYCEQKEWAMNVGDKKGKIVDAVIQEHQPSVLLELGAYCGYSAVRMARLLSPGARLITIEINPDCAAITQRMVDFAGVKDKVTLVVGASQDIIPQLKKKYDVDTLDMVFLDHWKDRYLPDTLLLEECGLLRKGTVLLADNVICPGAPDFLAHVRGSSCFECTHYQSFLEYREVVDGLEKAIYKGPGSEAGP
Sequence of Phenylethanolamine N-methyltransferase (Homo sapiens) (P11086 whole entry, looked up): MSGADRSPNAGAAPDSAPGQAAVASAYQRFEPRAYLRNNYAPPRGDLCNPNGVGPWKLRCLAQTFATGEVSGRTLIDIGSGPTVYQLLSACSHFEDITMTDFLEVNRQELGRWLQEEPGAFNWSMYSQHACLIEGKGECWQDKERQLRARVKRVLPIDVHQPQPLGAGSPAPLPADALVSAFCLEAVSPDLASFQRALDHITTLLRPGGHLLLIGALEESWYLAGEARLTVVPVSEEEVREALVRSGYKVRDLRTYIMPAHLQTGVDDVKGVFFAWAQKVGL
Sequence of Rap guanine nucleotide exchange factor 3 (Homo sapiens) (O95398 whole entry, looked up): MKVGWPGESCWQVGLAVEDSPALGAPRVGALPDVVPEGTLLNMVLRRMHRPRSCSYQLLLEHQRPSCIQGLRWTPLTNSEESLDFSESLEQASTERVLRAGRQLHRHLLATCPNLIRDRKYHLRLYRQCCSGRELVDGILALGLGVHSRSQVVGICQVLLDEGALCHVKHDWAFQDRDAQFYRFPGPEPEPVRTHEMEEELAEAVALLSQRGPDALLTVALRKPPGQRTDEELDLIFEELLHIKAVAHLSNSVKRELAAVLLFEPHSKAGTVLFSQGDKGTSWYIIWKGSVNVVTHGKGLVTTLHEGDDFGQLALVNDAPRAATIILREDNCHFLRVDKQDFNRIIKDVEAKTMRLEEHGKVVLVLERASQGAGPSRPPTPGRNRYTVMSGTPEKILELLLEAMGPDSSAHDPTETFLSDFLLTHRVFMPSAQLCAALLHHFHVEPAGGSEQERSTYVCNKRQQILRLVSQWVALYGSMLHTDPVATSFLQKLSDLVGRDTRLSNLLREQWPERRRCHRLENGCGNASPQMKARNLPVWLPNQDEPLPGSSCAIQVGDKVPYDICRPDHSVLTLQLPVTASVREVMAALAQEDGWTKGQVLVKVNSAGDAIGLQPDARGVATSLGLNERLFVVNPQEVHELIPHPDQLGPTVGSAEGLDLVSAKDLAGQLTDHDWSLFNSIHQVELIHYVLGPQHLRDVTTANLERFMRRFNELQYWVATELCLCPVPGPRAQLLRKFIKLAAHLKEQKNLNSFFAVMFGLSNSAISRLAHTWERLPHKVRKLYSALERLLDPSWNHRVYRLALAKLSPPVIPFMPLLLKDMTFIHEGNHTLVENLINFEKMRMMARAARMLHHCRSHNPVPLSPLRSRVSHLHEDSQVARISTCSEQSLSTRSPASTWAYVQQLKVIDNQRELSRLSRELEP
Sequence of Rap guanine nucleotide exchange factor 4 (Homo sapiens) (Q8WZA2 whole entry, looked up): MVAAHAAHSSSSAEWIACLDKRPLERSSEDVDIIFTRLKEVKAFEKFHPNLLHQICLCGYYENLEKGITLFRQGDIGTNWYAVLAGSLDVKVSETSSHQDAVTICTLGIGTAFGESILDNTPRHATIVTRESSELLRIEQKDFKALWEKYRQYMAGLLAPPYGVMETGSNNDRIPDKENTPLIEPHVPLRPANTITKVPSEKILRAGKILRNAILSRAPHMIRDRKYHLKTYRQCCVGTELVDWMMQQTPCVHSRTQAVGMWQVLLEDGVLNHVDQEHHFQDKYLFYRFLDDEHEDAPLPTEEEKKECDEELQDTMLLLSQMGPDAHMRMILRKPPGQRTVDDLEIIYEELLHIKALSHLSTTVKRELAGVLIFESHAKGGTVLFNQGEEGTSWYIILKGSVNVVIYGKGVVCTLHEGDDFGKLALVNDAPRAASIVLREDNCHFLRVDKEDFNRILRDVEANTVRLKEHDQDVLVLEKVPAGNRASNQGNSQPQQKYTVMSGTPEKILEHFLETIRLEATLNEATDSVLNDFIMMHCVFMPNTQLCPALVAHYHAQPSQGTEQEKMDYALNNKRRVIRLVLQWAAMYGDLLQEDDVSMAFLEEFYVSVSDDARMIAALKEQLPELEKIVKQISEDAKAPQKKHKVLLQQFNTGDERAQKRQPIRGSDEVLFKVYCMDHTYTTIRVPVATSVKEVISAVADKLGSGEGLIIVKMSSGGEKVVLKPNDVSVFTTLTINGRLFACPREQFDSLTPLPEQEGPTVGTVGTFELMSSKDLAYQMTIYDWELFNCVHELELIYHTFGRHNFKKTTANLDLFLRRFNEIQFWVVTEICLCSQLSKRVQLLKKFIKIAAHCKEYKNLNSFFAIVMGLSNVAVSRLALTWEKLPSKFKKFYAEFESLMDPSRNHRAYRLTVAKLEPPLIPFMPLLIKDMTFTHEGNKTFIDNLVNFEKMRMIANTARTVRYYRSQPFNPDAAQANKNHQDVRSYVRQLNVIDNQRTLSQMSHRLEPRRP
Sequence of Cytochrome P450 3A4 (Homo sapiens) (P08684 whole entry, looked up): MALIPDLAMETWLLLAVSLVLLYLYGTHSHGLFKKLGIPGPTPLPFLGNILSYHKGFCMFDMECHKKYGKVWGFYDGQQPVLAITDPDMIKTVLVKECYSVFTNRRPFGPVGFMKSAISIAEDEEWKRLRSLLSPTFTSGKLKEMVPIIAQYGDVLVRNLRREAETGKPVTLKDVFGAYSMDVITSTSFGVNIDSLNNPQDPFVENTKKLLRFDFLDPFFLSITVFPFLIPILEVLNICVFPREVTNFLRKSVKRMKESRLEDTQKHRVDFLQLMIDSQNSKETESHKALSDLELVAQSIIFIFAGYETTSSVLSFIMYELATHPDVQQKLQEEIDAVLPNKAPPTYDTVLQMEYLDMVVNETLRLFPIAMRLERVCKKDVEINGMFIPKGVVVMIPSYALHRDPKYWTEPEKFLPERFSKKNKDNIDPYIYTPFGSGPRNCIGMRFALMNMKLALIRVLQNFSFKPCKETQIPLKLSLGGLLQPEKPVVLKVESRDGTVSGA
Sequence of N-terminal Xaa-Pro-Lys N-methyltransferase 1 (Homo sapiens) (Q9BV86 whole entry, looked up): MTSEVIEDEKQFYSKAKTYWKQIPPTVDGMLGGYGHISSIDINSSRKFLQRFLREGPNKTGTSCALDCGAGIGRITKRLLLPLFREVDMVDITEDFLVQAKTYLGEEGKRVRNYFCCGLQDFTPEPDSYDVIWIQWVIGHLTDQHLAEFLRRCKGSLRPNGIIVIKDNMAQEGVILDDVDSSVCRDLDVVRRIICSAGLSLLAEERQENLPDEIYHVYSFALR

With `CNC(C)C(=O)NC(C(=O)N1CCCC1C(=O)Nc1cccc2ncccc12)C(C)C` (stereo unspecified), the Potency entry in [1], in [2], in [3], in experiment [4] and in experiment [5] was “inactive” in each case.
In the case of `CCC(C)C(N)C(=O)NCCN1CCOCC1` (stereo unspecified), the Potency result in [1], in [2], in experiment [3], in [4] and in [5] was “inactive” in each case.
With `O=C(Cn1c2ccccc2c2nc3n(c(=O)c21)CCS3)N1CCCC1`, the Potency result in [1], in experiment [2], in [3], in experiment [4] and in [5] was “inactive” throughout.
Take `O=C(O)[C@H](Cc1ccccc1)Oc1ccc(-c2ccccc2)cc1`: the Potency result in experiment [1], in [2], in experiment [4] and in [5] was “inactive” each time. In [3], the Potency is 9.52 µM (active).
In the case of `COc1cc(Nc2nc3ccccc3nc2NS(=O)(=O)c2cccc(NC(=O)c3ccc(C)c(OC)c3)c2)cc(OC)c1`, the Potency entry in experiment [1], in experiment [2], in [4] and in experiment [5] was “inactive” throughout. Further, the Potency in experiment [3] is 1.51 µM (active).
Regarding `COc1ccccc1CN[C@H]1CCCN[C@H]1c1ccccc1`, the Potency result in experiment [1], in [3] and in experiment [4] was “inactive” each time. Besides, in experiment [2], the Potency is 1.07 µM (active). Further, the activity in [6] is 0.295%; in experiment [8], -6.63%; in [9], -0.84%. Further, the activity change, negative = inhibition in [7] came to 7.32%.
In the case of `CC1(C)CC(NC(=O)C(=O)Nc2ccc(Cl)cc2)CC(C)(C)N1`, the Potency result in [1], in experiment [2], in [3], in [4] and in [5] was “inactive” throughout.
Consider `Cc1cc(CNC(=O)c2cc(C(=O)NCc3ccc(F)c(C)c3)ncn2)ccc1F`, for which the Potency result in [1], in experiment [2], in experiment [3], in [4] and in experiment [5] was “inactive” throughout.
`COc1ccc(-n2c(SCC#N)nc3sc4c(c3c2=O)CCCC4)cc1`: the Potency entry in [1], in experiment [2], in experiment [4] and in experiment [5] was “inactive” in each case. Besides, the Potency in experiment [3] is 4.77 µM (active).
In the case of `CCCCNc1nc(N)c2[nH]c(=O)n(Cc3ccc(OCCN(C)C)nc3)c2n1`, the Potency entry in experiment [1], in experiment [2], in experiment [3], in experiment [4] and in [5] was “inactive” in each case.
As for `Cc1oc2nc3c(c(NC(=O)CN4CCCC4=O)c2c1C)CCCC3`, the Potency entry in experiment [1], in [2], in experiment [3], in experiment [4] and in experiment [5] was “inactive” in each case.
As to `Cc1ccc(-c2c(-c3nn(C)c4ncnc(N5CCC(N6CCCCC6)C5)c34)cnn2C)cc1` (stereo unspecified), the Potency in experiment [10] was 120 nM (active).
For the compound `CCNC(=O)C1CC(F)(c2ccc(CN3CCCC3)c(F)c2)C1` (stereo unspecified), the Potency entry in experiment [10] is “inactive”.
Regarding `COc1cccc(C(=O)NCCNc2nc3cc(C)cc(C)c3cc2C#N)c1`, the Potency entry in experiment [11] was “inactive”.
Take `O=C(O)Cn1nnc(-c2ccc(CN(CCCCOc3ccc(CN4CCCC4)cc3)CCc3ccccc3)cc2)n1`: the figures for the activity in experiment [6], in experiment [8] and in experiment [9] were -3.03%, -1.13% and 0.559%, respectively. Further, the activity change, negative = inhibition in [7] was 0%.
In the case of `COc1cnc(-c2ccc(Cn3c(CC(C)(C)C(=O)O)c(SC(C)(C)C)c4cc(OC[C@@H]5Cc6ccccc6N5C(C)=O)ccc43)cc2)nc1`, the figures for the activity in experiment [6], in experiment [8] and in experiment [9] were -6.21%, -11.1% and -8.45%, respectively. Moreover, the activity change, negative = inhibition in experiment [7] is -3.63%.
In the case of `Cc1cc(C)c2nc(-c3ccccn3)cc(C(=O)Nc3ccc(S(=O)(=O)Nc4onc(C)c4C)cc3)c2c1`, the outcome in experiment [12], in experiment [13] and in experiment [15] was “inactive” each time. Besides, the outcome in experiment [14] is “inactive; activator; fitted 7.5686 uM”.
With `NCCCCN(Cc1nc2ccccc2[nH]1)[C@H]1CCCc2cccnc21`, the outcome in [16] is “inactive”.
The same measure, in the same setting: in the case of `Fc1ccccc1-c1nc2ccn(Cc3ccc(-c4ccc(C(F)(F)F)cc4C(F)(F)F)nn3)cc-2n1` it was “inactive”.
Consider `CC1CC(=O)C2C(O)(C1)CC(O)C13OC1c1c(O)cccc1C(=O)C23O` (stereo unspecified), for which the Potency result in experiment [1] and in experiment [4] was “inactive” in each case.
Take `C=C1CC[C@@H]2C(C)(C)CCC[C@@]2(C)[C@@H]1CC/C(=C/C(=O)OC)COC(C)=O`: the Potency result in experiment [1] and in experiment [4] was “inactive” each time.
As for `C/C=C/C=C/C(O)=C1/C(=O)[C@]2(C)C(=O)[C@@](C)(O)[C@H]1[C@H]([C@@]1(C)OC(=O)C(C)=C1O)[C@H]2C(=O)CC/C=C/C`, the Potency entry in experiment [1] and in [4] was “inactive” throughout.
Turning to `COc1c2c(c(C)c3c1C(=O)OC3)OC1(C)CC(O)C34OC(OC)(CCC3(C)C1C2)OC4(C)CO` (stereo unspecified), the Potency entry in experiment [1] and in experiment [4] was “inactive” each time.
For `O=C(OCC1=CC(Cl)C(O)C(OC(=O)c2ccccc2)C1O)c1ccccc1` (stereo unspecified), the Potency entry in experiment [1] and in experiment [4] was “inactive” throughout.
On to `COC(=O)C(CC1(OC(=O)C(C)C)c2ccccc2N2C(=O)C(C)(C)N(O)C21)n1cnc2ccccc2c1=O` (stereo unspecified), for which the Potency result in experiment [1] and in experiment [4] was “inactive” in each case.
Consider `C[C@H]1CC[C@@]2(OC1)O[C@H]1CC3C4CC[C@H]5C[C@@H](O[C@@H]6O[C@H](CO)[C@H](O[C@@H]7O[C@H](CO)[C@@H](O)[C@H](O[C@@H]8OC[C@@H](O)[C@H](O)[C@H]8O)[C@H]7O[C@@H]7O[C@H](CO)[C@@H](O)[C@H](O)[C@H]7O)[C@H](O)[C@H]6O)[C@H](O)C[C@]5(C)C4=CC(=O)[C@]3(C)[C@H]1[C@@H]2C` (stereo partly specified), for which, in experiment [1], the Potency result was “inactive”. Also, in [4], the activity change, negative = viability loss was -21.3% [at 9.23 µM] (inactive).
For `CC1(C)CC[C@]2(C(=O)O[C@@H]3O[C@H](CO[C@@H]4O[C@H](CO)[C@@H](O)[C@H](O)[C@H]4O)[C@@H](O)[C@H](O[C@@H]4O[C@H](CO)[C@@H](O)[C@H](O)[C@H]4O)[C@H]3O)CC[C@]3(C)C(=CCC4[C@@]5(C)CC[C@H](O[C@@H]6OC[C@@H](O)[C@H](O)[C@H]6O)[C@@](C)(C(=O)O)C5CC[C@]43C)[C@@H]2C1` (stereo partly specified) the same measures were “inactive” and 0.102% [at 9.23 µM] (inactive).

(Values after PubChem BioAssay (NCATS).)
